From PubChem BioAssay AID624305 (National Center for Advancing Translational Sciences (NCATS), 2012)
Results filed as inconclusive are left out. Values without a mark were called inactive. The source made the active and inactive calls. The call rests on the fitted dose curve; in most records, active means well fitted activation curve with a large enough effect; inconclusive means small, poorly fitted or top-dose-only effect; inactive means no such curve, though single readings can be large or run the other way.

Assay: qHTS assay for re-activators of p53 using a Luc reporter: Hit Validation; further: nearly all actives have a fitted effect of over 75% in size; on activation: 0% is about no effect
Conditions: p53-responsive luciferase reporter cells, luminescence, H1299 line expressing heat-sensitive Ala138Val p53; series mostly up to 46.1 µM; activation: at the top concentration
Outline: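 H1299 (p53-null) cells stably carrying p53-A138V and a BP100-luciferase reporter, 1000 cells/well, treated 24 h at 37 deg C. Compounds at several concentrations, 1:5 dilution; nocodazole control; luminescence read after 10 min with detection reagent.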
Potency means the concentration at half of the fitted maximal effect.

SMILES | activation | Potency
COc1ccc(S(=O)(=O)NC2CC(C)(C)NC(C)(C)C2)c2ccccc12 | -12% | –
CCOC(=O)C1CCN(S(=O)(=O)Cc2ccccc2)C1=O (stereo unspecified) | 0.521% | –
C=CCn1c(P(C)(=O)O)nc2ccccc21 | -10.4% | –
Cc1cccc(NC(=O)c2ccccn2)c1C | – | 14.6 µM (active)
O=C(N/N=C1\CCc2ccccc21)c1ccccc1O | – | 1.03 µM (active)
Cc1c(C(=O)NC2=NCCS2)oc2ccccc12 | – | 0.58 µM (active)
Fc1cccc2sc(Nc3nnc(-c4ccco4)o3)nc12 | – | 11.6 µM (active)
CCOCCCNc1nc2c([nH]1)c(=O)n(C)c(=O)n2C | 6.25% | –
CC(C)c1ccc(NC(=O)c2snc3ccc(Cl)cc23)cc1 | – | 5.8 µM (active)
CC12CN(C(=O)c3cccc([N+](=O)[O-])c3)C3(C#N)CC1CCC23C (stereo unspecified) | -21.4% | –
Cc1cc(Oc2ccccc2)nc(-c2ccccc2O)n1 | 13% | –
O=S(=O)(N/N=C/c1ccccc1OCc1ccc(Cl)cc1)c1ccccc1 | -58.3% | –
COc1cc(C2=NOC(C(=O)NCc3ccc(F)cc3)C2)cc(OC)c1OC (stereo unspecified) | 26.6% | –
CN(C)/C=N/c1cnc(C(=O)c2ccc(Cl)cc2)n1C | – | 2.59 µM (active)
CC(C)C(=O)Nc1ccc(-c2nc3cccnc3o2)cc1 | – | 0.366 µM (active)
COc1ccc2oc(C(=O)OCC(=O)NCCN3C(=O)CSC3=O)c(C)c2c1 | -18.8% | –
Clc1ccc(-c2cn3c(n2)-c2ccccc2C3)cc1Cl | – | 10.3 µM (active)
Clc1cccc(N/N=C(\Cc2nc3ccccc3[nH]2)c2ccccc2)c1 | 20.3% | –
CC1(C)Oc2ccc(NC(=O)C3COc4ccccc4O3)cc2O1 (stereo unspecified) | – | 1.3 µM (active)
Cc1cc(C(=O)NC2CCCCC2)c(C)n1-c1ccc(F)cc1 | – | 8.2 µM (active)
CC(=O)N(C)c1ccc(NC(=O)CCN2C(=O)c3ccccc3C2=O)cc1 | -0.521% | –
